Compounds without any hit were thinned out: in the full panel of roughly 83,000, 20% have a hit.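 Cells were grown in 96-well plates and exposed to the test compound at a single concentration for 48 hours; results are reported as percent growth, with values below 10 considered active.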 Activity calls are given as the source filed them.
Key:
Assay in all cases: NCI-60 one-dose screen, 48 h (100 = growth as untreated, 0 = no growth, -100 = all killed)
Settings in all cases: 10 µM unless noted
[1] = system: SR leukemia
[2] = system: RPMI-8226 leukemia
[3] = system: OVCAR-8 ovarian
[4] = system: OVCAR-5 ovarian
[5] = system: OVCAR-4 ovarian
[6] = system: SK-OV-3 ovarian
[7] = system: IGROV1 ovarian
[8] = system: OVCAR-3 ovarian
[9] = system: HS 578T breast
[10] = system: NCI/ADR-RES ovarian
[11] = system: T-47D breast
[12] = system: BT-549 breast
[13] = system: MDA-MB-435 melanoma
[14] = system: SW-620 colon
[15] = system: MCF7 breast
[16] = system: HCT-116 colon
[17] = system: HCC-2998 colon
[18] = system: KM12 colon

Measured: growth

CCOC(=O)c1cc(C(=O)c2cc(OC)c(OC)c(OC)c2)n2ncccc12
inactive: [1] 18.3% | [2] 19.3% | [3] 30.4% | [4] 63.1% | [5] 62.4% | [6] 26.4% | [7] 47.2% | [9] 31.1% | [11] 58.5% | [12] 37% | [14] 33.6% | [15] 19.7% | [16] 11.8% | [17] 28.3% | [18] 20.8%
active: [8] -15.2% | [10] 3.34% | [13] -57.2%

COc1ccc(Nc2nnc(-c3ccc(OC)c(OC)c3)o2)cc1
inactive: [1] 86.6% | [2] 92.1% | [3] 90.9% | [4] 100% | [5] 89.2% | [6] 98% | [7] 78.7% | [8] 91.4% | [9] 94.2% | [10] 89.2% | [11] 79.1% | [12] 61.8% | [13] 109% | [14] 97.7% | [15] 90.9% | [16] 77.8% | [17] 120% | [18] 85.1%

O=C(Nc1cccc2ccccc12)NC1CC1
inactive: [1] 109% | [2] 105% | [3] 101% | [4] 110% | [5] 102% | [6] 97.1% | [7] 122% | [8] 114% | [9] 108% | [10] 111% | [11] 91.5% | [12] 91.1% | [13] 113% | [14] 105% | [15] 87% | [16] 103% | [17] 111% | [18] 115%

COc1ccc(C2=C(Br)C(=O)c3nc(C)ccc3C2=O)cc1
inactive: [1] 17.3% | [2] 72.5% | [3] 88.8% | [4] 109% | [5] 87.9% | [6] 85.1% | [7] 87.5% | [8] 40% | [9] 90.8% | [10] 97.4% | [11] 72.8% | [12] 93.4% | [13] 103% | [14] 27.2% | [15] 74.7% | [16] 74.1% | [17] 104% | [18] 91.9%

COc1cc(NS(=O)(=O)c2ccc(-c3cnc(C4CC4)o3)cc2)ccc1F
inactive: [1] 19.6% | [2] 20.2% | [3] 28.6% | [4] 36.7% | [5] 38.6% | [6] 47.4% | [7] 24.6% | [10] 15.3% | [11] 33.6% | [12] 44.6% | [14] 18% | [15] 12.7% | [16] 20.9% | [17] 38.4% | [18] 20.7%
active: [8] -15.4% | [9] 8.89% | [13] -21.3%

CCc1ccc(CCCC(=O)O)cc1
inactive: [1] 96.2% | [2] 103% | [3] 107% | [4] 98.3% | [5] 104% | [6] 100% | [7] 105% | [8] 108% | [9] 101% | [10] 99.1% | [11] 98.8% | [12] 101% | [13] 103% | [14] 108% | [15] 93.6% | [16] 98.1% | [17] 117% | [18] 106%

N#Cc1ccc(O)c(C2=NCC(c3ccccc3)O2)c1 (stereo unspecified)
active: [5] 9.62% | [8] 7.61% | [10] 1.45% | [11] -5.7%
inactive: [1] 38% | [2] 33.3% | [3] 19.6% | [4] 84% | [6] 45.3% | [7] 33.1% | [9] 77.2% | [12] 31.9% | [13] 57.8% | [14] 28.6% | [15] 25.3% | [16] 17.5% | [17] 47.8% | [18] 37.2%

OB1OCc2cc(/C=C/c3cccc(C(F)(F)F)c3)ccc21
inactive: [2] 15.7% | [3] 10.8% | [4] 37.6% | [6] 15.9% | [7] 16.8% | [9] 23.3% | [10] 15.2% | [11] 20.4% | [13] 20.8% | [14] 15.5% | [15] 21.8% | [17] 32.5% | [18] 14.6%
active: [1] -1.55% | [5] -12.9% | [8] -27.3% | [12] 8.09% | [16] 0.518%

NC(=O)c1cccc(-n2ccc3cc(NC(=O)c4ccc(N5CCOCC5)c(C(F)(F)F)c4)ccc32)n1
active: [11] 3.32%
inactive: [1] 26.5% | [2] 12.2% | [3] 31.9% | [4] 70.1% | [5] 47% | [6] 43.3% | [7] 74.8% | [8] 48.7% | [9] 14% | [10] 66.1% | [12] 45.3% | [13] 71.3% | [14] 68.2% | [15] 57.1% | [16] 44.5% | [17] 79.8% | [18] 33.3%

C#CCNC(=O)[C@H](CC)[C@H]1CC[C@H](C)[C@H]([C@@H](C)[C@H](O)[C@H](C)C(=O)[C@H](CC)C2O[C@]3(C=CC(=O)[C@]4(CC[C@@](C)([C@H]5CC[C@](O)(CC)[C@H](C)O5)O4)O3)[C@H](C)C[C@@H]2C)O1 (stereo partly specified)
inactive: [1] 13.5% | [2] 25.3% | [3] 66.8% | [4] 68.7% | [5] 13.9% | [6] 68.2% | [7] 48.5% | [9] 35% | [10] 14.7% | [11] 41.9% | [12] 40.9% | [14] 30.8% | [15] 24% | [16] 25.9% | [17] 85.4% | [18] 23.8%
active: [8] -23.5% | [13] -65.3%

O=S(=O)(Nc1cc(F)cc(Cl)c1)c1ccc(-c2cnc(C3CC3)o2)cc1
inactive: [1] 25.4% | [2] 28.9% | [3] 39.8% | [4] 50.8% | [5] 52.5% | [6] 44.2% | [7] 30% | [8] 10.2% | [10] 21.9% | [11] 31.7% | [12] 40.6% | [14] 12% | [15] 13.7% | [16] 28.1% | [17] 54.9% | [18] 29.4%
active: [9] -3.79% | [13] 1.17%

COc1cc(-c2cncn2-c2ccc(-c3nc4ccc(F)cc4s3)cc2)ccc1F
inactive: [1] 73% | [2] 53.6% | [3] 78.1% | [4] 75.7% | [5] 85.6% | [6] 106% | [7] 52.8% | [8] 97.5% | [9] 97.4% | [10] 80.3% | [11] 76.3% | [12] 85.3% | [13] 87.4% | [14] 54.3% | [15] 64.3% | [16] 37.7% | [17] 80.2% | [18] 81.7%

O=[N+]([O-])c1ccc(O)cc1Br
inactive: [1] 99.1% | [2] 91.4% | [3] 100% | [4] 94% | [5] 89.3% | [6] 101% | [7] 101% | [8] 106% | [9] 98.4% | [10] 98.9% | [11] 96.8% | [12] 91.2% | [13] 100% | [14] 104% | [15] 92.9% | [16] 95.4% | [17] 103% | [18] 101%

Cc1ccc(-c2nc(N3CCCNCC3)c3oc(-c4ccc(C)cc4)nc3n2)cc1
active: [1] -44.5% | [2] -51% | [3] -58.6% | [5] 2.2% | [8] -67.7% | [11] -46% | [14] -49.7% | [15] -64.8%
inactive: [4] 78.5% | [6] 98.1% | [7] 12.2% | [9] 110% | [10] 16.3% | [12] 90.2% | [13] 70.8% | [16] 27.5% | [17] 40.9% | [18] 11.3%

COc1ccc(NC(=O)c2sc3nc(C)c(C(=O)/C=C/c4ccccc4)cc3c2N)cc1
active: [2] -24.4% | [3] 8.59% | [8] 0.065% | [14] 2.56%
inactive: [1] 14.7% | [4] 63.5% | [5] 52.3% | [6] 103% | [7] 17% | [9] 34% | [10] 15.5% | [11] 57.7% | [12] 50% | [13] 15.7% | [15] 14.9% | [16] 12.3% | [17] 25.2% | [18] 18.7%

O=C(NCc1ccc(Cl)cc1Cl)C1CCC(=O)N1c1cccs1 (stereo unspecified)
inactive: [1] 91.8% | [2] 95.5% | [3] 93.5% | [4] 91.2% | [5] 97.5% | [6] 89.6% | [7] 92.4% | [8] 108% | [9] 101% | [10] 83.9% | [11] 75.8% | [12] 86% | [13] 97.2% | [14] 106% | [15] 88% | [16] 79% | [17] 93.4% | [18] 101%

O=C(Nc1ccc(Oc2cccc(Cl)c2)c(Cl)c1)c1cccnc1
inactive: [1] 19.9% | [2] 11.9% | [3] 32.1% | [4] 71.2% | [5] 47.8% | [6] 34.3% | [7] 42.1% | [9] 31.1% | [10] 11.9% | [11] 35.6% | [12] 53.3% | [14] 25.4% | [15] 21.6% | [16] 29.9% | [17] 58% | [18] 28.1%
active: [8] 2.66% | [13] -44.3%
